Data published in paper PMC4336329 (PLoS ONE, 2015).
The campaign covered roughly 310,000 compounds. About 14,000 (4.5%) showed an effect of 50% or more. The effect is printed as a negative number. The entries come from a sample that favours strong results as a whole.

Target: human ether-à-go-go-related gene (hERG) potassium channel (human, UniProt Q12809)
Test: primary screen, population patch clamp on CHO cells stably expressing hERG; higher = less effect of the substance
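Further: peak tail current of the secondary pulse compared with the same well before compound.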

Chain of human ether-à-go-go-related gene (hERG) potassium channel (Q12809 whole entry, looked up): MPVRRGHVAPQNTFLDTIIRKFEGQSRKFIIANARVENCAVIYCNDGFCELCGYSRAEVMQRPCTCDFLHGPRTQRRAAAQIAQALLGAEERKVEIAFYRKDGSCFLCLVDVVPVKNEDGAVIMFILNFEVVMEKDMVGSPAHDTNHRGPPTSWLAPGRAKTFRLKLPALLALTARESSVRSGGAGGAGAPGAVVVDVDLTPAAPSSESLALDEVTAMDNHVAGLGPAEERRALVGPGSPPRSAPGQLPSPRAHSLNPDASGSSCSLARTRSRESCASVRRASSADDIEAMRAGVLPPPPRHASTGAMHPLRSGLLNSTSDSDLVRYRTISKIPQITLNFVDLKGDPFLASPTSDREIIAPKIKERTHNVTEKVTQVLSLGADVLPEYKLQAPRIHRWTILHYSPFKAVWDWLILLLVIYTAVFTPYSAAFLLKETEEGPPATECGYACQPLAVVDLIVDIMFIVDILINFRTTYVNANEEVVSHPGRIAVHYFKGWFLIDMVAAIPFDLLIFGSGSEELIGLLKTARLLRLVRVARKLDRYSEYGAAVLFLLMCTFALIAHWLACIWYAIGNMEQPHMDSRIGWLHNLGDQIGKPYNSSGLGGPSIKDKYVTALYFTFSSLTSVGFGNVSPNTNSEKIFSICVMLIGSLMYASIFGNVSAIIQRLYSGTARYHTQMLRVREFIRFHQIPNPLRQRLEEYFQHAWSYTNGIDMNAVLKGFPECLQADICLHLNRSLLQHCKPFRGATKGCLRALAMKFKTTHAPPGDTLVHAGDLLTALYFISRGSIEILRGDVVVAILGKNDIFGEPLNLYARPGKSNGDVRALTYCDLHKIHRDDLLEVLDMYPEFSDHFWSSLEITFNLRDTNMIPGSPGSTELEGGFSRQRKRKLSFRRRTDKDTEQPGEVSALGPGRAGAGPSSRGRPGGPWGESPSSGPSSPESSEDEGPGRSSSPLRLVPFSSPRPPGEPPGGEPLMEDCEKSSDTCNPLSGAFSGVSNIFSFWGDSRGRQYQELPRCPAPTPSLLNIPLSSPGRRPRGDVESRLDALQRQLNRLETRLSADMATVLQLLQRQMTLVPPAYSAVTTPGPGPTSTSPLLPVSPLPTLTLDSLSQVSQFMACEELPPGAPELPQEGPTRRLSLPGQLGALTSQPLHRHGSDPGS

Structure (SMILES) | hERG current change (%, negative = inhibition) at 10uM [%]
CC(=O)N/C(=C\c1ccccc1)C(=O)OCC(=O)c1ccccc1 | 9.41
Cc1ncoc1C(=O)N1CCCC(CCC(=O)NCc2ccccc2F)C1 (stereo not shown) | -6.93
Cc1ccc(S(=O)(=O)N2CCN(C(=O)Cc3ccccc3)CC2)cc1C | -2.97
CCOc1ccc(C(=O)Nc2c(C(=O)N3CCC(N4CCCCC4)CC3)oc3ccccc23)cc1 | -83.2
COc1ccc(NC(=S)NCc2ccco2)c(OC)c1 | -2.08
CCOc1ncccc1C(=O)N(CC)CC(=O)NCc1ccc(F)cc1 | 7.12
Cc1ccc(C(=O)OCC(=O)Nc2cc(C(C)(C)C)nn2-c2ccccc2)c(O)c1 | -8.07
CCc1ccc(N2CC(C(=O)OCC(=O)Nc3ccc(C#N)cc3)CC2=O)cc1 (stereo not shown) | -57.9
O=C(NCc1ccccc1)N1CCC(CO)(CCc2ccccc2)CC1 | -38
CCCCn1c(N)c(N(CC(C)C)C(=O)C2CC(=O)N(c3ccc(CC)cc3)C2)c(=O)[nH]c1=O (stereo not shown) | 18.8
CCN1CCc2c(sc(NC(=O)COc3ccccc3)c2C(=O)OC)C1.Cl | -62.6
CCCOc1ccc(N2C(=O)CC(SCc3nc4ccccc4[nH]3)C2=O)cc1 (stereo not shown) | -41.2
Cc1ccccc1NC(=O)NC1(C(=O)NCC2CCCO2)CCCCC1 (stereo not shown) | 17.5
CC(=O)N1CCN(CCN=CC2=C(O)CC(c3cccs3)CC2=O)CC1 (stereo not shown) | 8.53
O=C(NCCc1ccccc1)c1ccc(CS(=O)Cc2cccc(Cl)c2)o1 (stereo not shown) | -6.23
CCOc1ccc(CN2CCN(Cc3c(C)nn(CC)c3C)CC2CCO)cc1 (stereo not shown) | -45
COc1cc(-c2cc(C(=O)Nc3ccc(S(=O)(=O)Nc4ncccn4)cc3)c3ccccc3n2)cc(OC)c1OC | -7.01
CCN(CC)C(=O)c1cn(-c2cccc(OC)c2)c(=O)c2ccccc12 | 9.66
CC(CCc1ccc(O)cc1)NCc1ccc(Cl)cc1Cl (stereo not shown) | -63.8
COc1ccc(Cl)c2sc(N(CCN(C)C)C(=O)CCS(=O)(=O)c3ccc(C)cc3)nc12.Cl | -7.51
Cc1ccc([N+](=O)[O-])cc1NC(=O)C(C)N1CCCCC1 (stereo not shown) | 30.2
CN(c1ccc(F)cc1)S(=O)(=O)c1ccc2[nH]cc(C(=O)O)c(=O)c2c1 | 13.8
CCN(Cc1ccccc1)C(=O)C1CCN(Cc2sccc2C)CC1.O=C(O)C(=O)O | -44.3
Cc1cc2cc(CNC(=O)c3ccc4c(c3)OCO4)ccc2[nH]1 | -1.85
CCC1CCCCN1CCCNC(=O)c1ccc(CS(=O)(=O)c2ccccc2OC)o1 (stereo not shown) | 6.46
CCOC(=O)C(c1ccccc1)N1CCN(c2ccc(OC)cc2)CC1 (stereo not shown) | 4.91
COc1ccc(OC)c(NC(=O)CSc2nc3ccccc3c(=O)n2CCNC(C)=O)c1 | -2.83

Structure (SMILES) | hERG current change (%, negative = inhibition) at 10uM [%]
O=C(CN1CCC(n2nnc3cc(C(F)(F)F)ccc32)CC1)N1CCc2ccccc21 | -19.9
CCOc1ccc(-n2c(SCc3cc(=O)oc4cc(C)c(C(C)C)cc34)nnc2-c2cccnc2)cc1 | -37.2
Fc1ccc(NC(=S)NCc2cccnc2)cc1 | 13.1
COc1ccc(/C=C(/NC(=O)c2ccccc2)c2nc3ccccc3[nH]2)cc1OC | -12.5
CC(NC(=O)C(=O)NCCN1CCN(C(=O)c2ccc([N+](=O)[O-])cc2)CC1)c1ccccc1 (stereo not shown) | -75.1
COc1ccc(N2CCN(CC(O)COc3c(OC)cccc3OC)CC2)cc1.Cl (stereo not shown) | -35.3
COc1ccc(Nc2nc(N)nc(CN3CCN(c4ccccn4)CC3)n2)cc1 | -65.1
COc1ccc(CN(C)CC(O)COC(c2ccccc2)c2ccccc2)c(OC)c1OC (stereo not shown) | -76.7
C=C[C@@H]1c2cc(C)ccc2N(S(=O)(=O)c2ccc(C)cc2)[C@H](c2ccccc2C(F)(F)F)C1(C#N)C#N | 7.01
O=C(c1ccc(Br)o1)N1CCN(CCc2ccncc2)CC1 | -69.8
CC(=O)OCc1cc(-c2nc3ccccc3[nH]c2=O)nn1-c1ccc(Cl)cc1 | 18
CCCOc1ccc(OC(=O)Cc2ccc(OC)c(S(=O)(=O)N3CCOCC3)c2)cc1 | -21.7
CCN1C(=O)c2ccccc2S(=O)(=O)c2ccc(C(=O)NCCCN(CC(C)C)CC(C)C)cc21 | -12.7
Cc1ccc(C)c(CN2CCC(CNC(=O)Nc3cccc(Cl)c3C)CC2)c1 | -43.1
Cc1ccc(-c2[nH]ncc2CNCCc2cnn(-c3ccccc3)c2)cc1C | -66.4
CCN(CC)c1ccc(C(=O)OCC(=O)Nc2ccc3[nH]c(=O)[nH]c3c2)cc1 | 5.58
Br.COc1cc2c(cc1OC)-c1c(OC)c(OC)cc3c1[C@H](C2)[NH+](C)CC3 | -16.7
CCOC(=O)C1=C(CC)Nc2ccccc2N=C1NC(=O)c1oc2ccccc2c1C | 12.6
CCOC(=O)c1ccc(CSC(=N)N)o1 | 17.2
CSCCC(NC(=O)COc1ccccc1)C(=O)N(C)Cc1ccc(Cl)cc1Cl (stereo not shown) | -24.5
Cc1ccc(CNC(=O)CN2CCN(Cc3ccc(C)cc3)C2=O)cc1 | -26.5
COC(=O)Nc1ncc(CN2C(=O)c3ccccc3C2=O)s1 | -23
Cc1cccc(NC(=O)NCC2CC2)c1 | 4.74
O=C(Nc1ccccc1N1CCCC1)c1ccccc1F | -3.26
CN(C)CCN(C(=O)c1ccc(S(=O)(=O)N(C)c2ccccc2)cc1)c1nc2cc3c(cc2s1)OCCO3.Cl | -1.95
Cc1nn(C)c(C)c1S(=O)(=O)N(CC(=O)NCc1cccs1)c1ccc(C(C)C)cc1 | 9.79
O=C(NCC(c1ccco1)N1CCCC1)c1cc2cc(Cl)ccc2o1 (stereo not shown) | -67.7

Structure (SMILES) | hERG current change (%, negative = inhibition) at 10uM [%]
Fc1ccccc1NC(=S)NN(Cc1ccccc1)c1ccccc1 | -13.9
O=C(Nc1ccccc1C(F)(F)F)C1CCN(C(=O)c2cccs2)CC1 | 10.5
O=C(COC(=O)C1CCCN1C(=O)c1cccs1)Nc1ccc2c(c1)OCO2 (stereo not shown) | -11.9
O=C(Nc1ccccc1C(=O)N1CCCC1)c1ccc(Cl)cc1Cl | 14
Cc1ccc(NC(=O)CCc2nnc3ccc(NCc4ccco4)nn23)cc1 | -2.39
Cc1nn(C2CCS(=O)(=O)C2)c(Cl)c1/C=C/C(=O)OCC(=O)N(C)C (stereo not shown) | 11.3
O=C(NCC1CC1)c1onc(CSc2ccc(F)cc2)c1C(=O)NCC1CC1 | -51.6
COc1ccc(N2CCCC2)c(NC(=O)COc2ccccc2Cl)c1 | 14.8
CCOc1ccc(NC(=S)NC(C)C(c2ccccc2)N2CCN(C)CC2)cc1 (stereo not shown) | -58.5
CCCCOc1ccc(C2C(C(=O)c3cccs3)=C(O)C(=O)N2CCN2CCOCC2)cc1 (stereo not shown) | 21.8
CC(NC(=O)CN1CCN(CC(=O)Nc2ccccc2Cl)CC1)c1ccc(Br)cc1 (stereo not shown) | -75.1
Cc1ccccc1-n1ncc2c1CC(C)(C)CC2NC(=O)c1ccncc1 (stereo not shown) | -47.4
CN1CCN(c2nc(-c3ccccc3O)nc3ccccc23)CC1 | 9.47
CC[n+]1c(/C=C2\C=C(C)CC(C)(C)C2)sc2ccccc21.[I-] | -39.7
Cc1ccc(NC(=O)c2ccccc2N2C(=O)C3C4C=CC(C5CC45)C3C2=O)cc1C (stereo not shown) | 2.91
COc1ccccc1N1CCN(C2CCCN(C(=O)c3cc(C)oc3C)C2)CC1 (stereo not shown) | -3.28
CCS(=O)(=O)Nc1ccc(C2=NN(S(=O)(=O)c3ccc(F)cc3)C(c3ccco3)C2)cc1 (stereo not shown) | -38.8
COc1cccc(NC(=O)CSc2nc3c(sc4ccccc43)c(=O)n2CCCN2CCCC2)c1 | -69.8
Cc1cccc(Cl)c1NC(=S)NCCc1ccccn1 | 11.9
COCn1ccnc1C(O)(c1ccc(OC)cc1)c1ccc(OC)cc1 | 9.69
CN(Cc1ccc(Cl)cc1Cl)C(=O)c1cc(=O)c2ccccc2o1 | -53.4
COc1cccc(C(=O)Nc2ccc(N3CCN(C(=O)c4cccs4)CC3)cc2)c1 | -19.7
CCCSc1nnc(CNS(=O)(=O)c2ccc(C)cc2)n1C | 8.4
Cc1ccc(NC(=O)c2sc(Cl)nc2-c2ccccc2)cc1C | 3.94
Cc1cc(C)c(C)c(S(=O)(=O)N[C@@H](C)C(=O)OCc2cc(=O)n3cc(Br)ccc3n2)c1C | -47
